# Source: PubChem BioAssay
# This is a sample that favours compounds with a hit; in the whole collection about 2.7% have one here.
# LDHA inh – qHTS assay for inhibitors of human lactate dehydrogenase; L-lactate dehydrogenase A chain (Homo sapiens), P00338; purified LDHA, NADH/diaphorase-resazurin fluorescence; stronger effect = lower value; activity change, % (values are at about 110 or 230 µM); 480,000 compounds, 0.15% hits; AID 1347041, 2019; in the data active = activity change below about -30%; inconclusive = mostly about -25% to -30%
#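 LDH5 2 nM; NADH 0.06 mM, pyruvate 0.2 mM; 200 mM Tris pH 7.4, EDTA, Tween-20; 5 min RT. Detection: diaphorase 0.133 mg/mL + resazurin 37 µM, fluorescence ex540/em590 at 0 and 20 min; normalized to enzyme-free and DMSO wells.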
# Nrf2 block – Nrf2 qHTS screen for inhibitors; A549 ARE-Fluc reporter, luciferase luminescence, 18-24 h; Potency, µM (doses to about 46 µM), most hits filed as inhibitors; 360,000 compounds, 2.1% hits; AID 504444, 2011; note: nearly all actives have a fitted effect of over 60% in size
#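 In this cell-based qHTS, ARE-driven firefly luciferase in A549 cells reports Nrf2 activity; the luminescent signal after BugLite lysis is the measured value, with a prior CellTiter-Fluor read for cell health.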
# 12-LOX inh – Primary qHTS assay for inhibitors of human arachidonate 12S-lipoxygenase (ALOX12): Round 2; Polyunsaturated fatty acid lipoxygenase ALOX12 (Homo sapiens), P18054; purified 12hLO, xylenol orange hydroperoxide absorbance; Potency, µM (series often up to 108 µM), usual class: inhibitors; 580,000 compounds, 1.1% hits; AID 1671190, 2021
#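 Hydroperoxide product was detected by ferrous iron/xylenol orange as the 573 to 405 nm absorbance ratio. Arachidonic acid at 40 uM (final) was turned over for 30 min at room temperature by 150 nM human 12hLO, pH 7.0 Hepes buffer, after 15 min compound preincubation.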
# Nrf2 ARE act – qHTS of Nrf2 Activators; AREc32 ARE-luciferase reporter (MCF7-derived line), luminescence, 24 h; Potency, µM (highest dose often 46.1 µM), most hits filed as activators; 410,000 compounds, 0.31% hits; AID 624171, 2012; note: nearly all actives have a fitted effect of over 65% in size
#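 ARE activation measured as luciferase luminescence (Steady-Glo, 30 min RT) in AREc32_Fluc cells after 24 hr compound exposure at 37 deg C, 5% CO2; cells seeded overnight at 1000/well in OPTI-MEM, 5% FBS.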
# mIDH1 inhibitor – qHTS for Inhibitors of mutant isocitrate dehydrogenase 1 (IDH1): qHTS; Potency, µM (titrated, usually from 76.6 µM), hits mostly inhibitors; 390,000 compounds, 0.093% hits; Isocitrate dehydrogenase [NADP] cytoplasmic (Homo sapiens), O75874; AID 602179, 2012; IDH1-R132H enzyme, NADPH consumption, diaphorase/resazurin fluorescence; note: nearly all actives have a fitted effect of over 65% in size
# Target sequence (O75874 whole entry R132H, stated change not applied): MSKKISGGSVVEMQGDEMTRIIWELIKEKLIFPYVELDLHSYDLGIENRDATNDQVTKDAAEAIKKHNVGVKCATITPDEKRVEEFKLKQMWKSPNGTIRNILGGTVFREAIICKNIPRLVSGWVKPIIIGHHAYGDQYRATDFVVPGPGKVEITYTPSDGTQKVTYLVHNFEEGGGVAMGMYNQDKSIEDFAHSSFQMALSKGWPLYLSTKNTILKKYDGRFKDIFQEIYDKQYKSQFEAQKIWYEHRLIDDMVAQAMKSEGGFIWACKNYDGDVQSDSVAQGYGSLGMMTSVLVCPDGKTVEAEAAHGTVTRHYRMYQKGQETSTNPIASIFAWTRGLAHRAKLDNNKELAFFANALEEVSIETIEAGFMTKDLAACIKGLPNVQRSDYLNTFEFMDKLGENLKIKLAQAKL
#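 IDH1-R132H (0.5 ug/mL dispensed) in pH 7.5 Tris buffer was preincubated 30 min with compound, then given a substrate mix of 0.016 mM NADPH and 2 mM alpha-KG for 80 min at room temperature; remaining NADPH was read by diaphorase/resazurin fluorescence.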
# A549 viability – Nrf2 qHTS screen for inhibitors: counterscreen for cytotoxicity; A549 ARE-Fluc cells, CellTiter-Fluor viability, 18-24 h; Potency, µM (highest dose often 46 µM), most hits filed as inhibitors; 390,000 compounds, 0.16% hits
#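 A549 ARE_Fluc cells in 5% FBS OPTI-MEM were exposed to compounds in concentration-response for 18-24 h at 37 deg C. Viability was read by CellTiter-Fluor fluorescence (Ex 405/Em 525) after 30 min, before the luciferase read.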
# A number is an active result; i = inactive; ? = inconclusive; nt = no result shown; ! = not active in a repeat; [ ] = another dose, or the depositor's remark. Unless noted, calls come from the whole dose curve; as a rule, active = well fitted curve in the direction sought with a large enough effect; inconclusive = small, poorly fitted or top-dose-only effect, or another doubt; inactive = no such curve, though single readings can be large; an effect the other way counts as inactive or inconclusive.
SMILES,LDHA inh,Nrf2 block,12-LOX inh,Nrf2 ARE act,mIDH1 inhibitor,A549 viability
CCc1nncn1C1CCN(S(=O)(=O)c2cccc(Cl)c2)CC1,nt,nt,i,nt,nt,nt
CCCCOc1ccc(NC(=O)c2cccc(Cl)c2)c2cccnc12,i,nt,i,nt,nt,nt
COc1ccc(CN(C)CCc2ccccn2)cc1OC,i,i,?,i,i,i
Cc1ccc(C)c(NS(=O)(=O)c2cc3c(cc2Cl)NC(=O)CO3)c1,i,23µM,?,i,i,?
O=C(COC(=O)CSc1cccc2cccc(Cl)c12)Nc1ncc(C(F)(F)F)cc1Cl,i,?,28µM,i,i,i
COc1ccc(NS(=O)(=O)c2ccc3oc(SC)nc3c2)cc1,i,21µM,?,i,i,i
Oc1ccc(-c2cnc3c(Nc4cccc(OC(F)(F)C(F)F)c4)nccn23)cc1,i,nt,i,i,nt,nt
Cc1[nH]c(C)c(C(=O)/C=C/c2ccc([N+](=O)[O-])cc2)c1C,i,i,32µM,?,i,i
Cc1csc(NC(=O)/C=C/c2ccco2)n1,i,?,i,1.8µM,i,i
CCOCCn1c(CN2CCN(c3ccc(F)cc3)CC2)nc2c1c(=O)n(C)c(=O)n2C,i,?,i,i,i,i
COCCN1C(=O)c2ccccc2C(C(=O)Nc2nc3c(s2)CCC3)C12CCCCC2 (stereo not given),nt,nt,i,nt,nt,nt
Cn1c(SCC(=O)N2CCc3ccccc3C2)nnc1-c1ccncc1,i,i,i,i,i,i
CCc1ccc(-n2nc(-c3nc4ccccc4s3)c(N)c2C(=O)OC)cc1,i,nt,?,nt,nt,nt
CCOc1cccc(C(=O)NC(=S)Nc2cccc(C)c2)c1,i,i,20µM,i,i,i
N#Cc1cccc(Oc2ccc(F)cc2)c1C#N,i,nt,i,nt,nt,nt
O=S(=O)(NCc1ccccc1)c1ccc(Cl)cc1,i,i,i,i,i,i
CCC(=O)N1N=C(c2ccc(NS(C)(=O)=O)cc2)CC1c1ccc(F)cc1 (stereo not given),i,nt,i,nt,nt,nt
COc1ccc(Nc2nc3ccccc3nc2NS(=O)(=O)c2cccs2)cc1,i,16µM,i,i,i,i
CC(=O)Nc1cc(OC(C)=O)c2nonc2c1OC(C)=O,i,14.6µM,i,i,i,?
Cc1ccc(S(=O)(=O)Nc2ccc3cc([N+](=O)[O-])ccc3c2[N+](=O)[O-])cc1,i,?,22µM,i,i,?
Cc1ccc(C)c(S(=O)(=O)N2CCCC2CNC(=O)c2ccc([N+](=O)[O-])cc2)c1 (stereo not given),i,18µM,i,i,i,i
Cn1cnc([N+](=O)[O-])c1S(=O)(=O)c1cccc(Cl)c1,i,i,i,i,i,i
Cc1cc(C)c(NC(=O)c2cc3cc(Br)ccc3oc2=O)c(C)c1,i,nt,i,nt,nt,nt
O=C(Nc1ccccc1)c1nnsc1S(=O)c1ccc(Cl)cc1 (stereo not given),i,nt,14µM,i,i,i
Cc1cc([N+](C)(C)C)cc(C)c1/C=C/c1ccnc2ccccc12,i,nt,nt,nt,nt,nt
SMILES,LDHA inh,Nrf2 block,12-LOX inh,Nrf2 ARE act,mIDH1 inhibitor,A549 viability
Cc1onc(-c2ccccc2)c1C(=O)Nc1ncc([N+](=O)[O-])s1,i,10µM,i,i,i,?
Cn1nnnc1Sc1ncnc2scc(-c3ccccc3Cl)c12,i,26µM,i,i,nt,i
Cc1ccc(Nc2cc(-c3ccccc3)nc(C)n2)cc1,i,?,i,i,i,i
O=[N+]([O-])c1c(NC2CCN(C3CC3)CC2)ccc2ncccc12,i,nt,?,nt,nt,nt
C=C1C(=O)OC2CC1C(OC(C)=O)CC(C)=CCCC(C)=CCCC2(C)O (stereo not given),nt,nt,i,nt,nt,nt
O=C1c2cc(Br)ccc2N(Cc2ccc(Br)cc2)S(=O)(=O)C1c1cc(Cl)c(Cl)cc1[N+](=O)[O-] (stereo not given),-43.3,i,nt,i,i,i
COc1ccc(-c2cnc(SCC(=O)Nc3nc(C(C)(C)C)cs3)n2Cc2ccco2)cc1,i,21µM,i,i,i,i
COc1ccc2cc3c(N)nn(C(=O)c4ccc(F)cc4)c3nc2c1,i,5.8µM,i,i,i,i
COc1cc(/C=C2\SC(=S)N(CCC(=O)NC3CCCC3)C2=O)cc(OC)c1OC,i,?,i,i,i,i
CCOc1ccc(NS(=O)(=O)c2ccc(C(=O)NC3CCN(S(C)(=O)=O)CC3)cc2)cc1,i,nt,i,nt,nt,nt
O=C(c1ccc(Cl)c(S(=O)(=O)N2CCCC2)c1)N1CCN(c2ccccc2)CC1,i,15µM,?,i,i,i
CC(C)(C)c1ccc(/C=N/NC(=O)Cc2ccccc2)cc1,i,nt,i,nt,nt,nt
CC(C)c1nc2c(c(-c3ccc(O)cc3)n1)CCN(Cc1ccccc1C(F)(F)F)CC2,nt,nt,i,nt,nt,nt
CCCCCCCCCCSCCC(=O)O,i,nt,39.8µM,nt,nt,nt
CC1(C)Cc2c(C#N)c(SCC(=O)c3ccccc3)nc(N3CCOCC3)c2CS1,i,16µM,i,i,i,i
Cc1nc(C)c(-c2csc(Nc3ccc(N)cc3)n2)s1,i,20.6µM,i,i,i,i
Cc1cccc(N2CCN(C(=O)c3cc4cc(F)ccc4[nH]3)CC2)c1C,i,i,nt,7.1µM,i,i
COc1ccc(Cl)cc1NC(=O)c1sc2nc(C)nc(N3CCOCC3)c2c1C,i,21µM,i,i,i,i
O=C(NC(=S)Nc1ccc(Cl)c(C(=O)O)c1)c1cccc(COc2ccccc2)c1,i,i,11µM,i,i,i
O=C(O)c1[nH]c2ccccc2c1C(c1c(F)cccc1Cl)c1c(C(=O)O)[nH]c2ccccc12,i,i,i,i,i,i
COc1ccc(OC)c(C2CC(=O)Nc3c(C(=O)O)cn(-c4ccc(F)cc4)c32)c1 (stereo not given),i,nt,?,nt,nt,nt
Cc1ccc(S(=O)(=O)NCCNc2ccccc2[N+](=O)[O-])cc1,i,i,?,i,i,i
CS(=O)(=O)c1ccc(Cl)c(NC(=O)CCl)c1,i,21µM,i,?,i,i
Fc1ccc(-c2n[nH]c(=S)n2Cc2ccccc2)cc1,i,i,nt,i,i,i
CC(C)(C)OC(=O)N/N=C/c1ccccc1OCC(=O)O,i,nt,?,nt,nt,nt
